# Laboratory results reported in ChEMBL document CHEMBL3988442, “University of Dundee, Small-Polar-MMV Screening Library” (2021).
# The whole screen tested about 48,000 compounds, of which about 13,000 (27%) showed an effect of 50% or more. Some of the results follow.
# Test system: Wolbachia pipientis
# Experiment: Anti-Wolbachia Cell-Based Screen
# Type: functional
# Parameters: scale not given: in the data most compounds retested in dose-response had high values
# Conditions: 5 µM
row,Compound,Percent Effect
1,CCCN1CCN(C(=O)c2cccc3cccnc23)[C@H]2CS(=O)(=O)C[C@H]21,-6.939%
2,O=S(=O)(c1ccc(F)cc1Cl)N1CCCC1c1ccncc1 (stereo not given),106.2%
3,CC(C)NC(=O)N1CCC2(CC1)NC(=O)CC2c1ccncc1.O=C(O)C(F)(F)F (stereo not given),-5.587%
4,Cc1cc(C2CCCN2Cc2cc(=O)n(C)c(=O)n2C)on1 (stereo not given),-9.858%
5,O=C(NCc1cccnc1)NCC(O)c1cccc(C(F)(F)F)c1 (stereo not given),-14.42%
6,Cc1ccccc1CCC1CCCN(Cc2nnc(-c3ccco3)o2)C1 (stereo not given),85.71%
7,CN(Cc1cccnc1)CC1CC12CCCC2 (stereo not given),103.1%
8,CC(C)CNC(=O)[C@H]1C[C@@H]2CN(C(=O)NCC3CCCCC3)C[C@H]1O2,-20.2%
9,Cc1cc(C(=O)N2CCCC(c3nccn3C)C2)cc(S(N)(=O)=O)c1C (stereo not given),99.7%
10,COCCC(=O)N1CCC(c2ccc3c(NC(C)C)n[nH]c3n2)C1 (stereo not given),74.92%
11,Nc1nccnc1C(=O)N1CC(OCc2cccc3ccccc23)C1,-5.576%
12,Cn1cc(C(=O)N[C@@H]2CN(Cc3cccnc3)[C@@H]3CCCO[C@@H]32)cn1.O=C(O)C(F)(F)F.O=C(O)C(F)(F)F,-2.49%
13,CCn1nc(C)c(S(=O)(=O)Nc2cccc(C(=O)O)c2C)c1C,-0.6024%
14,Cc1noc(-c2ccnc(N3CCC(CN4CCOCC4)CC3)c2)n1,3.253%
15,CCC(C)N1Cc2c(C(=O)N3CCOCC3)nn(C)c2C1.O=C(O)C(F)(F)F (stereo not given),101.3%
16,CCOC(=O)C1CN(C(=O)C2CCOCC2)Cc2ncn(CC)c21 (stereo not given),3.509%
17,COCCN1C2(CCN(C(=O)c3cccs3)C2)c2ccccc2S1(=O)=O (stereo not given),112.6%
18,CCc1cc(N2C[C@H](C3CC3)[C@@H](N)C2)nc(N2CCCC2)n1,13.06%
19,O=C(CCSc1ccc(F)cc1)N1CCN(c2cnccn2)CC1,-10.65%
20,CC(NCc1nnc2n1CCCC2)c1nc(Cc2ccccc2)no1 (stereo not given),8.593%
21,Cc1ccc(C2CCCCCN2Cc2cn(C)nc2C)cc1 (stereo not given),6.787%
22,Cn1cnnc1C1CCCN(C(=O)COc2ccccc2Cl)C1 (stereo not given),152.2%
23,Cc1cnc(CC2COCCN(C(=O)c3cncs3)C2)cn1 (stereo not given),133.5%
24,CCN1CCC(CNCc2c[nH]nc2C(C)(C)C)C1.Cl (stereo not given),95.83%
25,Cc1nc(-c2ccccc2)n(CC(=O)NC(C2CC2)C2CC2)n1,-13.82%
26,CCN1C(=O)CC(c2cccnc2)C12CCN(c1ncc(F)cn1)CC2 (stereo not given),-11.62%
27,Cn1cc(-c2cnc(N3CCOCC3)nc2)cc1C(=O)O,-1.361%

row,Compound,Percent Effect
1,Cc1noc(C)c1C(=O)N1C[C@@H]2CCCO[C@@H]2[C@H](N(C)C)C1,3.092%
2,CN1C[C@@H](n2cnc(-c3ccccc3)c2-c2c[nH]cn2)C[C@H]1C(=O)O,-2.319%
3,CN(CCOc1ccccc1Cl)S(=O)(=O)N1CCOCC1,-15.33%
4,CCN(CCC(=O)OC)S(=O)(=O)c1cnc2c(c1)c(C)nn2C,10.85%
5,Cc1ccc(N2CC[C@@H](NC(=O)c3cnccn3)[C@H](O)C2)nn1,13.4%
6,COc1cc(CN(C)C(=O)NCCNC(=O)C2CC2)ccc1SC,6.493%
7,CCc1noc(C2CCN(C(=O)CCn3nc(C)cc3C)CC2)n1,2.839%
8,CN1CC(Nc2ccc(Br)cc2C#N)CCC1=O (stereo not given),-7.586%
9,COc1ccc(-c2ccc(C3CNCCO3)nc2)cc1.Cl (stereo not given),122.1%
10,O=S(=O)(c1cccc(F)c1)N1CCCCC1c1ccn[nH]1 (stereo not given),127.9%
11,Cc1ccnc(OC[C@]23COC[C@H]2CN(C(=O)C2=CCCCC2)C3)n1,104.7%
12,CNc1ncc(-c2ccnn2C2CCN(C(C)=O)CC2)cn1,109.9%
13,COCCn1cc(NCc2cn(C)nc2-c2ccncc2)cn1,0.5012%
14,CNC(=O)N1CCc2cc(C(=O)N(C)C)c(NCC3CC3)nc2CC1.O=C(O)C(F)(F)F,7.418%
15,CNC(=O)c1ccc(NC(=O)NC(C)c2cc(C)oc2C)cc1 (stereo not given),-7.2%
16,CC(C)(C)OC(=O)N1CCN(C(=O)c2cnn3c2OCCC3)CC1,119.8%
17,CN(C)Cc1ccc(C(=O)N2CCCC(n3cccn3)C2)cc1 (stereo not given),13.31%
18,CCC(C)N1CCc2c(C(=O)N3CCOCC3)n[nH]c2C1 (stereo not given),-26.93%
19,COCCN1CCc2ncnc(NC(C)C)c2CC1.O=C(O)C(F)(F)F,87.2%
20,CNC(=O)c1noc(Cn2ncc3ccccc3c2=O)n1,-3.773%
21,CCOC(=O)CNc1nc(COC)nc2c1cnn2C,5.543%
22,Cc1ccc(C(=O)N(C)S(C)(=O)=O)cc1Cl,-6.894%
23,Cc1cccc(C(=O)N2CCn3cnc(COCC4CC4)c3C2)n1,-8.525%
24,Cc1cc(CN(C)C(=O)C2CCC(=O)N(CC3CCCCC3)C2)n[nH]1 (stereo not given),15.57%
25,CS(=O)(=O)NCCNC(=O)c1ccc(OCc2ccccc2)nc1,7.359%
26,CCC(=O)N1CSCC1C(=O)N(C)CCc1ccccc1 (stereo not given),-0.07211%
27,c1ccc(C(c2ccccc2)N2CCN(CCn3cncn3)CC2)cc1,0.8212%

row,Compound,Percent Effect
1,CCOCCN1CCN(Cc2cccc(C(=O)N(C)C)c2)CC1,-1.534%
2,CN(CC(O)CO)C(=O)c1coc(COc2cccc(F)c2)n1 (stereo not given),-18.15%
3,CS(=O)(=O)N1C[C@@H]2CC[C@H](C1)N(C(=O)Cn1nc3ccccc3n1)C2,3.871%
4,CC(NC(=O)N(C)Cc1ccsc1)c1ccc2c(c1)NC(=O)CO2 (stereo not given),-9.283%
5,Cn1cc(CN2CCOCC3(C2)CN(c2ccccc2)C(=O)CO3)cn1.O=C(O)C(F)(F)F (stereo not given),-5.421%
6,Cc1ccc(C(=O)NC2CCN(C(=O)Nc3ccccn3)CC2)s1,106.5%
7,COCCNC(=O)NC(c1ccccc1)c1ccccc1OC (stereo not given),3.321%
8,O=C(O)C(F)(F)F.O=S(=O)(NC1CCC12CCN(CC1CCOCC1)CC2)c1ccccc1 (stereo not given),-4.51%
9,CNC(=O)[C@H]1C[C@@H]2CN(Cc3cccc(C)c3)C[C@H]1O2.O=C(O)C(F)(F)F,116.6%
10,CC(C)c1nccn1C(C)C(=O)N1CCN(c2cnccn2)CC1 (stereo not given),8.025%
11,CN(C)CCCNc1ncnc2cccc(F)c12,-15.41%
12,Cn1ccc(-c2cc(C(=O)N3CCC(C(N)=O)CC3)c3ccccn23)n1,110.4%
13,O=C(NCCNc1ncccn1)Nc1cc(C(F)(F)F)c[nH]c1=O,-3.235%
14,CCC(CNC1CCN(C(C)=O)CC1)Oc1ccccc1Cl (stereo not given),3.786%
15,O=C1CC(N(C(=O)CCc2cc(F)ccc2F)C2CC2)C(=O)N1 (stereo not given),101%
16,Cc1cnccc1N1CCN(C[C@]2(O)CCCN3CCCC[C@@H]32)CC1,-12.63%
17,Cc1nc(C2CCCN2C(=O)COCc2ccccc2)no1 (stereo not given),102.7%
18,Cc1cc(S(=O)(=O)N2CCCc3ccc(F)cc32)sc1C(=O)O,-10.9%
19,COc1ccc(CN2CCn3cc(CNC(=O)CC4CC4)nc3C2)cc1.O=C(O)C(F)(F)F,-3.28%
20,Cc1cc(C)n(C2CCN(C(=O)CN3C(=O)CSc4ccccc43)C2)n1 (stereo not given),-2.821%
21,COc1c(CNC2CCN(C(=O)C3CC3)CC2)c(C(C)C)nn1C,2.531%
22,Cc1cc(CNc2ccc3nc(C4CC4)sc3c2)no1,-18.62%
23,Cc1ccc(N2CCCN(C(=O)c3cc(CC(C)C)n[nH]3)CC2)nn1,3.453%
24,CC(C)N1CC2(CCCN(c3ncc(Cl)cc3F)C2)CCC1=O (stereo not given),-5.351%
25,CCn1ccnc1CNC1CC(=O)N(CCc2cccc(Cl)c2)C1 (stereo not given),120.9%
26,COc1ccc2c(c1)OCC(Cc1cc(C(=O)N3CCCC3)ccn1)C2 (stereo not given),87.9%
27,CC(C)C1CN(C(=O)Nc2cnn(CC(F)F)c2)CCS1 (stereo not given),-11.36%

row,Compound,Percent Effect
1,CCc1ccc(C(=O)O)cc1S(=O)(=O)N(C)c1cccc(C)c1,-14.76%
2,O=C(c1ccco1)N1CCC2(CCOC2)C1 (stereo not given),5.675%
3,N#CC(NC(=O)CS(=O)(=O)C1CCCC1)c1ccc(F)cc1F (stereo not given),10.46%
4,COCC1CN(C(=O)N2CCCC2)Cc2cnn(CC3CCCC3)c21 (stereo not given),9.026%
5,Cc1ccc([C@@H]2CN(C(=O)c3cc(C)no3)C[C@H]2NC(=O)C2CC2)cc1,-6.322%
6,Cc1ccc(N2CCC3(CC2)COCCN(c2nccs2)C3)nn1.O=C(O)C(F)(F)F.O=C(O)C(F)(F)F,108.8%
7,Cn1ccc2c(-c3cc(N4CCOCC4)ncn3)ccnc21,96.13%
8,Cc1occc1C(=O)NCC1OCCc2cn(C)nc21.O=C(O)C(F)(F)F (stereo not given),115.2%
9,Cc1noc([C@]23COC[C@H]2CN(C(=O)COC2CCCC2)C3)n1,97.21%
10,O=C(C1CC1)N1C[C@@H](F)[C@@H](OCc2nc3ccccc3o2)C1,-16.99%
11,Cc1cccc(N2CCN(c3ccn4c(=O)[nH]nc4n3)CC2)c1C,-10.93%
12,CC(Cn1cccn1)NC(=O)NCc1ccc(C(N)=O)cc1 (stereo not given),167.3%
13,Cc1cc(C)c2ncn(CC(C)(C)CO)c(=O)c2c1,2.019%
14,Cc1ncsc1CN1Cc2cn(C)nc2C(COCC2CC2)C1.O=C(O)C(F)(F)F.O=C(O)C(F)(F)F (stereo not given),13.37%
15,C[C@@H]1CN(C(=O)c2cc(COc3ccc4c(c3)OCO4)[nH]n2)C[C@H](C)O1,-15.32%
16,CCn1nnc2c1C(COC)CN(C(=O)COc1ccccc1)C2 (stereo not given),-1.685%
17,Cc1nc(CN2C(=O)COC3(CCN(Cc4ccco4)CC3)C2C)cs1.O=C(O)C(F)(F)F (stereo not given),-6.139%
18,CNC(=O)N1C[C@H]2C[C@H](C(=O)Nc3ccccc3)[C@@H](C1)O2,-3.507%
19,NS(=O)(=O)CCNC(=O)c1cc(Br)c2c(c1)OCCO2,3.55%
20,CC(C)(C)c1c[nH]c([C@@H]2COCCN2C2CCOCC2)n1,1.318%
21,CC(=O)NC[C@]1(O)CCN(C(=O)c2ccc3c(c2)CCC3)C[C@H]1O,101.7%
22,COC(=O)[C@@H](Nc1nc(C2CCCC2)nc2c1cnn2C)[C@@H](C)O,-8.342%
23,Cc1cccc(CNC(=O)Nc2ccc3c(c2)CCCC(=O)N3)c1,-8.181%
24,CSCC(=O)N1CCC2(CC1)c1ccccc1CC2O (stereo not given),-1.136%
